Calls of active or inactive are those of the source. The rule behind the calls is not given here.

This assay deals with Aerobactin synthetase IucA (Klebsiella pneumoniae hvKP1). The assay can be described thus: Biochemical IucA enzyme inhibition primary screen of the Spectrum library (AID 1346200).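 Note: 100% = wells without compound and 0% = wells lacking enzyme.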 As to conditions: malachite green pyrophosphate, A620, at 8 µM, active compounds read low.
`COc1cc(O)c(C(=O)/C=C/c2ccccc2)c(OC)c1`: the activity remaining is 119% (inactive).

In the case of `N[C@H](Cc1ccccc1)C(=O)O`, the activity remaining was 122% (inactive).

Turning to `COc1ccc2c(c1)[C@@]1(C)CCC(=O)C[C@@H]1CC2`, the activity remaining is 118% (inactive).

`COc1cc2nc(N(C)CCCNC(=O)C3CCCO3)nc(N)c2cc1OC` (centres undefined): the activity remaining was 120% (inactive).

The values above are taken from PubChem BioAssay.
